# Source: PubChem (National Center for Advancing Translational Sciences (NCATS))
# In the library only some 8.9% were active in any assay of this set; here they are far more common.
# D3 ag: agonists of human D3 dopamine receptor; P35462; D3R DiscoveRx beta-arrestin cells, luminescence, 90 min; max activation, %; hit rate 0.58% among 410,000; AID 652048; in the data active = max activation above about 30%; note: 0% is about no effect
# Target sequence (P35462 whole entry, looked up): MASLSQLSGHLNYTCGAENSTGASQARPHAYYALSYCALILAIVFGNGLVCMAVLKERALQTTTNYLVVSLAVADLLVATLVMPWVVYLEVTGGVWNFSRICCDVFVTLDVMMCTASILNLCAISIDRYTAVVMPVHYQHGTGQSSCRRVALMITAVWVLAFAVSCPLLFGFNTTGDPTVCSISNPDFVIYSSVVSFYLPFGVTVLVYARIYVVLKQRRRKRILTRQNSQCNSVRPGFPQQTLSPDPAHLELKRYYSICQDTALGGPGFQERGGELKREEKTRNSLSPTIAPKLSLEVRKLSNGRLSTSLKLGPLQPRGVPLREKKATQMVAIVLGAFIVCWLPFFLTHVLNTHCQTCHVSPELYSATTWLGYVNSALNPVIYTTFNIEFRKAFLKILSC
#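 Cells at 1500/well, incubated overnight, then treated with pinned compounds (dopamine as control) for 90 min at 37 degrees C. DiscoveRx reagent added for 30 - 60 minutes at room temperature; luminescence read.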
# MCF10A rerep: induces DNA re-replication in MCF 10a normal breast cells; Potency, µM (doses to about 46.1 µM), inactives show at the top dose activity, positive = re-replication, actives largely listed as activators; MCF 10A DNA re-replication, Hoechst nuclear intensity, 48 h; hit rate 2.9% among 350,000; AID 624296; note: potency is the fitted concentration of half-maximal effect; % of control where 0% means no effect; nearly all actives have a fitted effect of over 50% in size
# KB-V1 cytotox: kills drug-selected multidrug resistant KB-V1 cells; hit rate 3.4% among 400,000; KB-V1 MDR cells viability, CellTiter-Glo, 72 h; Potency, µM (highest dose often 46.1 µM), hits mostly cytotoxic; note: potency is the fitted concentration of half-maximal effect; % is set by controls: 0 for no effect and ±100 for the full control effect; nearly all actives have a fitted effect of over 60% in size
#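 Cytotoxicity via CellTiter-Glo luminescence after 72 h compound exposure at 37 degrees C. Cells: drug-selected KB-V1 line, DMEM phenol-red free plus 10% FBS. Compounds tested at multiple concentrations; normalized data fitted to concentration-effect curves.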
# KB-3-1 cytotox: KB-3-1 parental cell cytotoxicity | hit rate 1.4% among 400,000 | Potency, µM (highest dose often 46.1 µM), usual class: cytotoxic | AID 1347075 | KB-3-1 viability, CellTiter-Glo ATP luminescence, 72 h; note: potency is the fitted concentration of half-maximal effect; % is set by controls: 0 for no effect and ±100 for the full control effect; nearly all actives have a fitted effect of over 60% in size
#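 KB-3-1 cells, DMEM (no phenol red) + 10% FBS; compound by pin transfer, 72 h, 37 °C. Readout: CellTiter-Glo luminescence after 10 min. Data normalized, curve-fitted.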
# SW480 rerep: DNA re-replication induction in SW480 cells; SW480 DNA re-replication, Hoechst DNA content imaging, 48 h; Potency, µM (highest dose often 46.1 µM), inactives show at the top dose re-replication activation, usual class: activators; hit rate 1.8% among 340,000; note: potency is the fitted concentration of half-maximal effect; % of control where 0% means no effect; nearly all actives have a fitted effect of over 55% in size
#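 Hoechst fluorescence of nuclei (405 nm excitation, 500-530 nm emission) measured by plate-scanning imager after 48 hr compound exposure at 37 C; re-replication scored as increased number of nuclei with elevated intensity.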
# D3 antag: antagonists of human D3 dopamine receptor; P35462; D3R cells, DiscoveRx beta-arrestin luminescence, antagonist mode; stronger effect = lower value; max response, negative = inhibition, %; hit rate 2.5% among 360,000; AID 652054; in the data active = max response below about -50%; inconclusive = no clear call, values can overlap the other calls; note: % is set by controls: 0 for no effect and ±100 for the full control effect
#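 Cells expressing the human receptor were seeded at 1500 cells/well, incubated overnight at 37 degrees C in 5% CO2, then exposed to library compounds with dopamine controls for 90 minutes at 37 degrees C before luminescent detection.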
# An asterisk follows results filed as active; i = inactive; ? = inconclusive; . = no result shown. Unless noted, calls come from the whole dose curve; as a rule, active = well fitted curve in the direction sought with a large enough effect; inconclusive = small, poorly fitted or top-dose-only effect, or another doubt; inactive = no such curve, though single readings can be large; an effect the other way counts as inactive or inconclusive.
SMILES,D3 ag,MCF10A rerep,KB-V1 cytotox,KB-3-1 cytotox,SW480 rerep,D3 antag
COc1ccccc1C(=O)Nc1ccnn1C1CCN(Cc2cn(C)c3ccccc23)CC1,2,-17%,i,i,11%,2
CNc1ccc(Br)cc(C(=O)/C=C/c2cccc(OC)c2OC)c1=O,-2,1%,i,i,-19%,-17
CC(=O)c1c(C)[nH]c(C(=O)OCC(=O)c2ccc(C)s2)c1C,44*,11%,i,i,?,-3
COc1cccc(N2CCN(C(=O)c3ccc(CS(=O)c4cccc(Cl)c4)o3)CC2)c1 (stereo not drawn),-3,.,.,.,.,.
Cc1ccc(C)c(-n2ccnc2SCC(=O)c2c(N)n(C3CC3)c(=O)[nH]c2=O)c1,0,10%,i,i,18µM*,-9
COc1ccc(-c2sc3ccccc3c2/C=C/c2ccc(N)cc2)cc1,-18,?,i,i,-3%,1
CCN(CC)CCCOC(=O)C(c1ccccc1)c1ccccc1,-53,12%,i,i,25%,-85*
Cn1c(=O)oc2cc(S(=O)(=O)CCC(=O)NCc3ccc(Cl)cc3)ccc21,-1,.,i,i,.,.
O=c1c2ccc(Cl)cc2[nH]c(=S)n1Cc1cccnc1,-3,24%,18µM*,i,-4%,6
CCOC(=O)c1[nH]c(C)c(C(=O)N2CCN(c3ccccc3)CC2)c1C,-17,4%,16µM*,i,1%,-28
CN(c1ccccc1)S(=O)(=O)c1ccc(NC(=O)c2ccc(-c3ccccc3)cc2)cc1,13,7%,?,i,15%,19
Cc1ccc(C)c(C(=O)NC2CC(C)(C)NC(C)(C)C2)c1,-4,0%,i,i,-5%,?
COC(=O)c1scc(-c2ccc(C)cc2)c1S(=O)(=O)N1CCN(c2ccc(C)cc2C)CC1,-11,.,i,i,.,.
COc1ccc(C(=O)c2cn[nH]c2-c2cc(Cl)ccc2O)cc1,1,22%,18µM*,?,?,39
COc1ccc(S(=O)(=O)c2c(Nc3c(C)cccc3C)sc(C(=O)c3ccc4c(c3)OCO4)c2N)cc1,-12,.,?,3.7µM*,.,.
O=S(=O)(c1ccc(Oc2ncnc3scc(-c4ccccc4)c23)cc1)N1CCOCC1,2,21µM*,?,?,10%,22
O=c1c2ccccc2[nH]c(=S)n1CCCN1CCN(c2ccccc2)CC1,-11,0%,i,?,?,-71*
Cc1nn(-c2ccccc2)c(OC(=O)c2cccc(Br)c2)c1S(=O)(=O)c1ccccc1,8,.,i,i,.,.
Cc1cc(C)n(Cc2ccc(NC(=O)c3nn(C)cc3[N+](=O)[O-])cc2)n1,7,2.3µM*,?,i,2.9µM*,7
COc1cccc(NC(=O)N2CCC(n3c(C)nc4cccnc43)CC2)c1,4,.,i,i,.,.
CCC(C)Sc1nc2c(c(=O)[nH]c(=O)n2C)n1CC(O)COc1ccccc1C (stereo not drawn),2,?,18µM*,?,-2%,34
CN(C)c1ccc(NC(=O)CN2CCC(C(=O)c3ccc(F)cc3)CC2)cc1,-27,14%,?,i,-2%,-82*
O=C(Nc1nc2n(n1)C(c1ccc(Cl)cc1)CC(c1ccc(Cl)cc1)N2)c1ccco1 (stereo not drawn),-12,?,?,?,10%,-53*
O=c1nc(Nc2ccccc2)oc2ccccc12,-3,0%,?,i,2%,-22
COc1ccc(-c2cc(C(=O)Nc3cccc(O)c3)on2)cc1OC,6,.,i,i,.,.
SMILES,D3 ag,MCF10A rerep,KB-V1 cytotox,KB-3-1 cytotox,SW480 rerep,D3 antag
Cn1c(=O)[nH]c(=O)c2c1nc(Br)n2CCSc1nc2ccccc2o1,-6,4%,?,?,-3%,-70*
Cc1ccc(S(=O)(=O)C(C#N)c2nc3ccccc3nc2N2CCN(C)CC2)cc1 (stereo not drawn),6,?,i,?,13%,2
COc1ccc(C(=O)Nc2cc(C)nn2-c2nc3ccccc3[nH]2)c(OC)c1,21,?,i,i,-44%,26
Cc1oc(=O)oc1CN1CCN(c2cc3c(cc2F)c(=O)c(C(=O)O)c2n3C(C)S2)CC1 (stereo not drawn),10,-2%,.,.,19%,.
CCN(CC)c1ccc(/C=N/NC(=S)NCc2ccco2)cc1,-2,?,?,18µM*,?,?
CCOC(=O)N1CCc2c(sc3c2c(=O)n(-c2ccc(F)cc2)c(=O)n3CC(=O)c2ccccc2)C1,14,.,.,.,.,.
Cc1cc(C)cc(OCc2cc(=O)n3c4c(sc3n2)CCCC4)c1,7,.,?,i,.,.
Cn1nccc1/C=C(/C#N)S(=O)(=O)c1ccccc1,1,?,i,i,?,-56*
Cc1cc(C)c2c(CN3CCCCC3)cc(=O)oc2c1,2,-1%,i,i,5%,4
Nc1cccc(B(O)O)c1,.,.,?,i,.,.
O=c1[nH]c2ccc(Cl)cc2c(-c2ccccc2)c1N1CCN(c2ccccn2)CC1,-21,24%,13µM*,i,?,-23
COc1cccc(C2NC(c3cccc(OC)c3O)C(C)C(=O)C2C)c1O (stereo not drawn),30*,?,?,?,?,13
COc1ccc2oc(/C=C/N(C)C)c(C(=O)c3ccc(Cl)cc3)c2c1,-21,6.3µM*,i,i,18%,?
CCNC(=S)N(Cc1ccccc1)Cc1nc2ccccc2c(=O)[nH]1,2,-1%,21µM*,i,-38%,9
CCCCCOC(=O)c1ccc(OC(=O)c2sc3ncn(Cc4cccc(F)c4)c(=O)c3c2C)cc1,12,.,i,i,.,.
O=C(CN1CCOCC1)Nc1ccc(S(=O)(=O)NC2CCCCC2)cc1,2,?,?,i,?,15
O=C(/C=C/c1ccccc1O)c1ccco1,-10,15µM*,?,?,?,0
Cc1ccc2[nH]c(CSc3nnc(NC(=O)COc4ccc(F)cc4)s3)cc(=O)c2c1,3,.,i,i,.,.
COc1ccc(-n2nc3ccc(NC(=O)c4ccc(C#N)cc4F)cc3n2)cc1Cl,7,.,?,i,.,.
NC(=O)c1cc(N2C(=O)C=CC2=O)ccc1Cl,-1,18µM*,i,i,?,-14
O=C(Nc1ccc(Nc2ccccc2)cc1)c1c(F)c(F)c(F)c(F)c1F,0,13%,?,i,23%,0
Cc1ccc(CNS(=O)(=O)c2ccc(-c3cnc(C4CC4)o3)cc2)cc1,8,13%,i,i,2%,2
